Assays:
Assay in all cases: log2 ratio of Biotin-Ahx-Ub-VS probe labelling (fragment/DMSO); higher = less target engagement (more negative = stronger competition), active = hit call of the paper (q ≤ 0.05, log2 ratio ≤ -1)
Settings in all cases: compound concentration: 200 uM; treatment time: 3 h
USP19 = target: T1, USP19 (UniProt O94966)
T1 sequence (whole entry): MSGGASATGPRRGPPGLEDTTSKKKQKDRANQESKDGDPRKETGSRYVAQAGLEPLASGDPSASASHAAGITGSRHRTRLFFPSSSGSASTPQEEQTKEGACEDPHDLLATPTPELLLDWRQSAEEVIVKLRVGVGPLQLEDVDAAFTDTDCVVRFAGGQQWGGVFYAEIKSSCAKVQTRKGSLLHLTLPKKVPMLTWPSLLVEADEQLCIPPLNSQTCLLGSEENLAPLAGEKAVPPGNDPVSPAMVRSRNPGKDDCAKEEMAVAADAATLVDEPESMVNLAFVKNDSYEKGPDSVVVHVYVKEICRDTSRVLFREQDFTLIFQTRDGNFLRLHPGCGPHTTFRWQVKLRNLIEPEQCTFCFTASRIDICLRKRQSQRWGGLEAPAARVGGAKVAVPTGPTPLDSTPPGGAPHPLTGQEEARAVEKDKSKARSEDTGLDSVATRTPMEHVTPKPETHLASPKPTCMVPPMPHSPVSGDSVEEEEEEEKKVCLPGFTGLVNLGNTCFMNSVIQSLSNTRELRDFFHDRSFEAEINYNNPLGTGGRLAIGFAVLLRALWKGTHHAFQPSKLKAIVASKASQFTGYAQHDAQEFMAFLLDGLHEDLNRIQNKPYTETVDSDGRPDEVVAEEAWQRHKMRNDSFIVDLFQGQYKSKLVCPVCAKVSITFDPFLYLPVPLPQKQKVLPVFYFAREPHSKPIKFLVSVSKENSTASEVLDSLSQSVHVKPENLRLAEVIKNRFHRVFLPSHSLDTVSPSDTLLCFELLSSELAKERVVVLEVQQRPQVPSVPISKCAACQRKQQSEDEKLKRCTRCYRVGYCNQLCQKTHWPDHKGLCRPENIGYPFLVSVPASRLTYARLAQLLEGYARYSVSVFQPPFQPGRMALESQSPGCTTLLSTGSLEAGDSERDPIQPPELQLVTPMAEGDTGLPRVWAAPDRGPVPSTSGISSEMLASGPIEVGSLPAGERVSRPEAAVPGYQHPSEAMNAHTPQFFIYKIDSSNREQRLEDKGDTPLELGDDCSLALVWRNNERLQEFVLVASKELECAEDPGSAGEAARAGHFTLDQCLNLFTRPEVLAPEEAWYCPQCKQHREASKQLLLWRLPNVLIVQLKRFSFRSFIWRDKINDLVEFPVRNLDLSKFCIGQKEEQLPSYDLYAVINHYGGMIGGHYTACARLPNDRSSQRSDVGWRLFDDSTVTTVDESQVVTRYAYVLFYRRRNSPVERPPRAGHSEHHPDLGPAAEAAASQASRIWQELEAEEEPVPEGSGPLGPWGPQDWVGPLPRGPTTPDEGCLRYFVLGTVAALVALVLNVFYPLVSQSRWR
In short: (§1)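 Average log2 ratios of fragment over vehicle were obtained by unpaired t-test from global-median-normalised Spectronaut label-free quantities. Proteins with ≥2 unique peptides were included. HEK293T lysate (495 µg per sample) was treated in triplicate with fragment at 200 µM or vehicle for 3 h, then with Biotin-Ahx-Ub-VS at 0.5 µM final for 1 h, and labelled DUBs were NeutrAvidin-enriched and run by diaPASEF LC-MS/MS.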

USP24 = USP24 (UniProt Q9UPU5)
Chain of USP24 (Q9UPU5 whole entry): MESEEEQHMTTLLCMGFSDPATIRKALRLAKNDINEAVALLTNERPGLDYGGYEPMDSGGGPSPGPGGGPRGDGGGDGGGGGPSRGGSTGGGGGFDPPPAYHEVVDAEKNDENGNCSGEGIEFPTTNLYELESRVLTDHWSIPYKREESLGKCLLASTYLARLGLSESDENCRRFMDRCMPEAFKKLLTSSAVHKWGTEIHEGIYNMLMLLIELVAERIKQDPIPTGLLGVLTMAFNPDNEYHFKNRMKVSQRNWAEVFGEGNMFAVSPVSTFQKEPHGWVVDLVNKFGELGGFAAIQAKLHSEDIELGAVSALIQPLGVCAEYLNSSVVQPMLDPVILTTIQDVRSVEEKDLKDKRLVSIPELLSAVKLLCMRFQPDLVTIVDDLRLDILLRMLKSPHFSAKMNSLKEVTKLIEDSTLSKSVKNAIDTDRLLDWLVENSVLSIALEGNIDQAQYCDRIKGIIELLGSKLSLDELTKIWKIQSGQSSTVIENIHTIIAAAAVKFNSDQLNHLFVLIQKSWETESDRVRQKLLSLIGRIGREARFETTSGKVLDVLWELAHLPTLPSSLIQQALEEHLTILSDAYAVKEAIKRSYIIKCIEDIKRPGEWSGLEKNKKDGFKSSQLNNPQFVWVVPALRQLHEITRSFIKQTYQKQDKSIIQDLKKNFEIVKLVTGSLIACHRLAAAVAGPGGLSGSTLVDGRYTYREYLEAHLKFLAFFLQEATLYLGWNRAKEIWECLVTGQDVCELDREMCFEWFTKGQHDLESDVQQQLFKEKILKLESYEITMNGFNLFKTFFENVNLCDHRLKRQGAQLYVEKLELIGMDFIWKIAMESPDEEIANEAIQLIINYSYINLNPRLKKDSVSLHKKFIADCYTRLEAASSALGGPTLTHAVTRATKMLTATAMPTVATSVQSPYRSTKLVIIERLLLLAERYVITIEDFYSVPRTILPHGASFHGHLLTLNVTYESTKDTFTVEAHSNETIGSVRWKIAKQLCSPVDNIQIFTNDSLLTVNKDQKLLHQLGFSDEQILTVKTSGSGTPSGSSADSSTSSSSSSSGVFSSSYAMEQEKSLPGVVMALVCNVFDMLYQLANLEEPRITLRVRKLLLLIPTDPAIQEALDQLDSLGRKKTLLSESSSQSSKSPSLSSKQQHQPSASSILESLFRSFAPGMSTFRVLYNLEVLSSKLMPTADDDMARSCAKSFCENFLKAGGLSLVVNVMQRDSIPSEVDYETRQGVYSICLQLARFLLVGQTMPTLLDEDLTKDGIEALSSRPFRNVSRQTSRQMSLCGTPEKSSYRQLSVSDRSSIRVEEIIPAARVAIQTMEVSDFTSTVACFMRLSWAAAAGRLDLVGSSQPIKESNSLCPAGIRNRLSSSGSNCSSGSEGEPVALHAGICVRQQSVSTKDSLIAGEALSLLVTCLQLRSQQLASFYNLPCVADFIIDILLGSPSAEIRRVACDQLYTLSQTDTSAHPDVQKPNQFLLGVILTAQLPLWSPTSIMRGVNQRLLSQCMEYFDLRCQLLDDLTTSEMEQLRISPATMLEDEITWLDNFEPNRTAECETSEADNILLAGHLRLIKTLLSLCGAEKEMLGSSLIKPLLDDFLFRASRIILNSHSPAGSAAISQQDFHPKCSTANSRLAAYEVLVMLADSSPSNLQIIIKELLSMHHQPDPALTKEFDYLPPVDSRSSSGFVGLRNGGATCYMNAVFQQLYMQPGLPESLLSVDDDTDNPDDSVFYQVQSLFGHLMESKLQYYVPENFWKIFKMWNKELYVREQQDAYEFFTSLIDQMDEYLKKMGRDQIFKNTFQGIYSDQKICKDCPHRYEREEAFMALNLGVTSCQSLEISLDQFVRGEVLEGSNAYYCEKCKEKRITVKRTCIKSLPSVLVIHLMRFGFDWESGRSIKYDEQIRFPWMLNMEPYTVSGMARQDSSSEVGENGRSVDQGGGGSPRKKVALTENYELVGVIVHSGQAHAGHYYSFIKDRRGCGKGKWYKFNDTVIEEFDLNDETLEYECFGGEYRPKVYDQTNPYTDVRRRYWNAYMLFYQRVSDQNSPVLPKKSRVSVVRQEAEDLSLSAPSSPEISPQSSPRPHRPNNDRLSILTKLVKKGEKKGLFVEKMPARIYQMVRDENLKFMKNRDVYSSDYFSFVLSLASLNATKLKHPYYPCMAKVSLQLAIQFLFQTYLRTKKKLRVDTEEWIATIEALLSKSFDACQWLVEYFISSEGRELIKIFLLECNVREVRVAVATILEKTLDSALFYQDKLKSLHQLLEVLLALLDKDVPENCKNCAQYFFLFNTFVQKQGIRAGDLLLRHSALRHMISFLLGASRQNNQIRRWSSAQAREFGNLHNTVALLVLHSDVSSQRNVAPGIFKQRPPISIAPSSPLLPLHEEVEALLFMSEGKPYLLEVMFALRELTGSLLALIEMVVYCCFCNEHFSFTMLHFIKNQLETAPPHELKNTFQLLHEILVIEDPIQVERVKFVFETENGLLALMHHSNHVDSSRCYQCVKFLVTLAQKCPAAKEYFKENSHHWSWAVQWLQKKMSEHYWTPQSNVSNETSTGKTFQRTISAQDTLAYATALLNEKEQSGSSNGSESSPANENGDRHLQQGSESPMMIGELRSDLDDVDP
In short: as §1

USP25 = target: T2, USP25 (UniProt Q9UHP3)
T2 sequence (whole entry): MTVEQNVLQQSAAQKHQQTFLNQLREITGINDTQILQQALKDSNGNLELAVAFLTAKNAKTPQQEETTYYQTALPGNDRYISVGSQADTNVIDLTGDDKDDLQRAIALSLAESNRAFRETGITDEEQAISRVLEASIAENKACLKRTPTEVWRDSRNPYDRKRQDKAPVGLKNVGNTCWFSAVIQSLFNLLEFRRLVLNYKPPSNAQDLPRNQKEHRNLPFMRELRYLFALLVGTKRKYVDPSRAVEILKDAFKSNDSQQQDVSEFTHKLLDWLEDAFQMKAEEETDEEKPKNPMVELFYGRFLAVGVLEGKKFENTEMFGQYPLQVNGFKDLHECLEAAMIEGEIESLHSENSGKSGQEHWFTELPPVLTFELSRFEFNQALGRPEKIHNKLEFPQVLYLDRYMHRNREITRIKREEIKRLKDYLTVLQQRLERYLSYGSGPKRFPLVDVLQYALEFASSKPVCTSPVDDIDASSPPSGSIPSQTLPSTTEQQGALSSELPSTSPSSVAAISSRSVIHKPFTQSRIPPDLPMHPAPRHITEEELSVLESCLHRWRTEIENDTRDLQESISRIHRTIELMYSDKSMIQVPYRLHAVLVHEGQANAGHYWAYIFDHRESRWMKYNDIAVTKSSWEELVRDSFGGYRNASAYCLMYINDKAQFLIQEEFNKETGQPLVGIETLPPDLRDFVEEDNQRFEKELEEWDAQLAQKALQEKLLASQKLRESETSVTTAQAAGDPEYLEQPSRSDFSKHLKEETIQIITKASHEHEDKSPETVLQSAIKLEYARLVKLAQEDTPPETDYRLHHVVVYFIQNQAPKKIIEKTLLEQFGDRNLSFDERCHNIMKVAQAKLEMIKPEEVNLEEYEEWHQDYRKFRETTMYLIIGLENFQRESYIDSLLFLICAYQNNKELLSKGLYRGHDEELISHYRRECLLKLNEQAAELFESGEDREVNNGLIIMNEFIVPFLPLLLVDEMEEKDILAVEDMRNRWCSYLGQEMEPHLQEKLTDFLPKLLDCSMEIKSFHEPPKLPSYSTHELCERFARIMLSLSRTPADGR
In short: as §1

USP28 = target: T3, USP28 (UniProt Q96RU2)
T3 sequence (whole entry): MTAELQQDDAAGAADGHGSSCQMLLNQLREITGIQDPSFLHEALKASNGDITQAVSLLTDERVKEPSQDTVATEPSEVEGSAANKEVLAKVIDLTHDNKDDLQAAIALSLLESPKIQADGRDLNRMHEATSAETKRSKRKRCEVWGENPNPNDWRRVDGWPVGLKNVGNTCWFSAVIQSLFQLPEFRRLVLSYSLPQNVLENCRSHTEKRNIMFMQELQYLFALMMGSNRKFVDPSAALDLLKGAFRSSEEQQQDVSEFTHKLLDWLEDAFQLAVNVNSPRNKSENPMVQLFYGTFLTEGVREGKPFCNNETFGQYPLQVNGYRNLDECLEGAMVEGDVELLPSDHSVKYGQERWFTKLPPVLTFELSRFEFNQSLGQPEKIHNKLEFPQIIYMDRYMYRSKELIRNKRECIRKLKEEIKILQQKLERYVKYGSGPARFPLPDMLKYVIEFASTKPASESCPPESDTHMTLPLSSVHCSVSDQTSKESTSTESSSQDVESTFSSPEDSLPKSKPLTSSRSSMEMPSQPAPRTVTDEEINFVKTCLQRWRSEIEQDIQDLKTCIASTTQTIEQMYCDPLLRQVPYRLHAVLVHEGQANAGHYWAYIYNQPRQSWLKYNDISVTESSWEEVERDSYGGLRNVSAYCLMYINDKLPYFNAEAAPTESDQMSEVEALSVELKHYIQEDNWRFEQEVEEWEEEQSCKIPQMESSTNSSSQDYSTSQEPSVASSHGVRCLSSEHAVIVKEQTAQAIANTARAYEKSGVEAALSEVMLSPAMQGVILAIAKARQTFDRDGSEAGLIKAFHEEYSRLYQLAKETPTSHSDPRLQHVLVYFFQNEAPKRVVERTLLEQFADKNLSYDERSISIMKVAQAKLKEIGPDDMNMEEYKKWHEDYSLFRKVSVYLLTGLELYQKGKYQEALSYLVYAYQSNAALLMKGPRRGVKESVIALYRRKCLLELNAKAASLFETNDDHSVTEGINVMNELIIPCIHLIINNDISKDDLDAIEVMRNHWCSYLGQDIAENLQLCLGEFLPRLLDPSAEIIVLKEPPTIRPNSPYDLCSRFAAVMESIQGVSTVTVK
In short: as §1

Measured: log2 ratio of Biotin-Ahx-Ub-VS probe labelling

Cl.O=C(CCl)N1CCC(Cc2nccs2)C1 (centres undefined)
inactive: USP19 -0.32 | USP24 -0.414 | USP25 -0.365 | USP28 -0.389

— the supplement of paper PMC11732987, “Enantioselective OTUD7B fragment discovery through chemoproteomics screening and high-throughput optimisation” (Communications Chemistry, 2025)
